Reference: PubChem BioAssay AID1159580 (chemical genetic matrix, 2015)
“And” between values parts separate entries of the source, which are not always exact repeats. Equal values may be shown once. In all, about 5,500 compounds went through this assay and about 2,000 (36%) were called active. Another 18% or so got no clear call; they are omitted. No stated cut-off is given here; in the data, active means normalized growth mostly below about 0.91 (no sharp cut-off); inconclusive means no clear call, values can overlap the other calls; inactive means mostly above about 0.92. The list shows a part of the results.

Assay: chemical genetic growth profiling, strain panel (AID 1159580);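 further: tested at 20 µM; growth read once vehicle control cultures reached saturation at 30 °C; 1 = growth at the plate median or of vehicle wells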
Conditions: S. cerevisiae deletion strains, growth OD

Measured: normalized growth

CC(=O)OCC(=O)[C@@]12OC(C)(C)O[C@@H]1CC1C3C[C@H](F)C4=CC(=O)C=C[C@]4(C)[C@@]3(F)[C@@H](O)C[C@@]12C (some centres not stated)
inactive: locus YAL013W, strain DEP1, stronger effect = lower value 1 | locus YAL021C, strain ccr4, stronger effect = lower value 1.01 | locus YAL026C, strain drs2, stronger effect = lower value 1.02 | locus YAL030W, strain snc1, stronger effect = lower value 1.02 | locus YBL061C, strain skt5, stronger effect = lower value 1.03 | locus YBR009C, strain hhf1, stronger effect = lower value 1.01 | locus YBR021W, strain FUR4, stronger effect = lower value 0.996 | locus YBR023C, strain chs3, stronger effect = lower value 1.03 | locus YBR171W, strain sec66, stronger effect = lower value 1.03 | locus YBR229C, strain ROT2, stronger effect = lower value 1.01 | locus YBR231C, strain swc5, stronger effect = lower value 0.989 | locus YBR279W, strain paf1, stronger effect = lower value 1.03 | locus YCL011C, strain gbp2, stronger effect = lower value 1.04 | locus YCL016C, strain dcc1, stronger effect = lower value 1.03 | locus YCL029C, strain bik1, stronger effect = lower value 1.01 | locus YCL061C, strain MRC1, stronger effect = lower value 1.01 | locus YCL069W, strain vba3, stronger effect = lower value 1.02 | locus YCR088W, strain abp1, stronger effect = lower value 1.02 | locus YDL005C, strain med2, stronger effect = lower value 1.03 | locus YDL035C, strain GPR1, stronger effect = lower value 0.99 | locus YDL040C, strain nat1, stronger effect = lower value 1.02 | locus YDL074C, strain BRE1, stronger effect = lower value 1.01 | locus YDL101C, strain DUN1, stronger effect = lower value 1.01 | locus YDL134C, strain PPH21, stronger effect = lower value 0.99 | locus YDL185W, strain tfp1, stronger effect = lower value 1.02 | locus YDL192W, strain arf1, stronger effect = lower value 1.02 | locus YDR001C, strain nth1, stronger effect = lower value 1.02 | locus YDR069C, strain doa4, stronger effect = lower value 0.998 | locus YDR101C, strain arx1, stronger effect = lower value 0.965 | locus YDR137W, strain rgp1, stronger effect = lower value 1.03 | locus YDR150W, strain NUM1, stronger effect = lower value 1.01 | locus YDR159W, strain sac3, stronger effect = lower value 0.989 | locus YDR162C, strain NBP2, stronger effect = lower value 0.989 | locus YDR195W, strain ref2 0.999 | locus YDR297W, strain sur2, stronger effect = lower value 1.02 | locus YDR318W, strain mcm21, stronger effect = lower value 1.02 | locus YDR334W, strain swr1, stronger effect = lower value 1.02 | locus YDR335W, strain msn5, stronger effect = lower value 1.03 | locus YDR388W, stronger effect = lower value 1.01 | locus YDR392W, strain spt3, stronger effect = lower value 0.981 | locus YDR502C, strain sam2, stronger effect = lower value 1 | locus YEL003W, strain gim4, stronger effect = lower value 1.02 | locus YEL037C, strain rad23, stronger effect = lower value 1.02 | locus YEL061C, strain CIN8 (second series), stronger effect = lower value 1.02 | locus YEL061C, strain CIN8, stronger effect = lower value 1.01 | locus YER015W, strain faa2, stronger effect = lower value 1.02 | locus YER016W, strain bim1, stronger effect = lower value 1.01 | locus YER110C, stronger effect = lower value 1.02 | locus YER111C, strain swi4, stronger effect = lower value 1.04 | locus YER155C, strain BEM2 (second series), stronger effect = lower value 0.995 | locus YER155C, strain BEM2, stronger effect = lower value 1.01 | locus YER167W, strain BCK2, stronger effect = lower value 0.996 | locus YFR010W, strain ubp6, stronger effect = lower value 1.01 | locus YGL078C, strain dbp3, stronger effect = lower value 1.02 | locus YGL086W, strain mad1, stronger effect = lower value 0.992 | locus YGL167C, strain pmr1, stronger effect = lower value 1.02 | locus YGL173C, strain kem1, stronger effect = lower value 1.02 | locus YGL227W, strain vid30, stronger effect = lower value 1.03 | locus YGL240W, strain doc1, stronger effect = lower value 1.01 | locus YGL248W, strain PDE1, stronger effect = lower value 1.01 | locus YGL253W, strain hxk2, stronger effect = lower value 1.01 | locus YGR135W, strain pre9, stronger effect = lower value 1.07 | locus YGR252W, strain gcn5, stronger effect = lower value 1.1 | locus YHR013C, strain ard1, stronger effect = lower value 1.04 | locus YHR027C, strain rpn1, stronger effect = lower value 1.02 | locus YHR030C, strain SLT2, stronger effect = lower value 0.995 and 0.988 | locus YHR079C, strain IRE1 (second series), stronger effect = lower value 1.01 | locus YHR079C, strain IRE1, stronger effect = lower value 1 | locus YHR094C, strain hxt1, stronger effect = lower value 1.02 | locus YHR129C, strain ARP1, stronger effect = lower value 1.01 | locus YHR142W, strain chs7, stronger effect = lower value 1.04 | locus YHR200W, strain rpn10, stronger effect = lower value 1.01 | locus YIL066C, strain RNR3, stronger effect = lower value 1 | locus YIL073C, strain SPO22, stronger effect = lower value 1.02 | locus YIL125W, strain kgd1, stronger effect = lower value 1 | locus YIR030C, strain dcg1, stronger effect = lower value 1.03 | locus YJL092W, strain hpr5, stronger effect = lower value 1.03 | locus YJL095W, strain BCK1 (second series), stronger effect = lower value 1.02 | locus YJL095W, strain BCK1, stronger effect = lower value 1.03 and 0.999 | locus YJL115W, strain asf1, stronger effect = lower value 1.01 | locus YJL129C, strain trk1, stronger effect = lower value 1.03 | locus YJL134W, strain LCB3, stronger effect = lower value 1.01 | locus YJL154C, strain vps35, stronger effect = lower value 1.02 | locus YJL164C, strain tpk1, stronger effect = lower value 1.02 | locus YJL166W, strain qcr8, stronger effect = lower value 1.04 | locus YJL168C, strain set2, stronger effect = lower value 1.02 | locus YJL187C, strain SWE1 (second series), stronger effect = lower value 1.01 | locus YJL187C, strain SWE1, stronger effect = lower value 1.02 | locus YJR043C, strain POL32, stronger effect = lower value 0.999 | locus YJR066W, strain TOR1, stronger effect = lower value 0.937 | locus YJR075W, strain HOC1, stronger effect = lower value 1 | locus YKL009W, strain mrt4, stronger effect = lower value 1.01 | locus YKL068W, stronger effect = lower value 1.01 | locus YKL085W, strain MDH1 (second series), stronger effect = lower value 1.01 | locus YKL085W, strain MDH1, stronger effect = lower value 1.01 | locus YKL160W, strain elf1, stronger effect = lower value 1.05 | locus YKR001C, strain vps1, stronger effect = lower value 1 | locus YKR026C, strain gcn3, stronger effect = lower value 1.02 | locus YKR091W, strain srl3, stronger effect = lower value 1.02 | locus YLL001W, strain dnm1, stronger effect = lower value 1.03 | locus YLL026W, stronger effect = lower value 1.02 | locus YLL041C, strain sdh2, stronger effect = lower value 1.01 | locus YLR027C, strain aat2, stronger effect = lower value 1.01 | locus YLR039C, strain RIC1, stronger effect = lower value 1.06 | locus YLR058C, strain SHM2, stronger effect = lower value 1.01 | locus YLR102C, strain apc9, stronger effect = lower value 1.01 | locus YLR113W, strain HOG1, stronger effect = lower value 1.02 | locus YLR221C, strain rsa3, stronger effect = lower value 1.03 | locus YLR258W, strain gsy2, stronger effect = lower value 1.04 | locus YLR262C, strain YPT6 (second series), stronger effect = lower value 1.04 | locus YLR262C, strain YPT6, stronger effect = lower value 0.987 | locus YLR268W, strain sec22, stronger effect = lower value 1.01 | locus YLR320W, strain mms22, stronger effect = lower value 1.06 | locus YLR330W, strain CHS5, stronger effect = lower value 1.01 | locus YLR342W, strain FKS1 (second series), stronger effect = lower value 1.03 | locus YLR342W, strain FKS1, stronger effect = lower value 1.03 | locus YLR357W, strain rsc2, stronger effect = lower value 1.01 | locus YLR370C, strain arc18, stronger effect = lower value 1.03 | locus YLR371W, strain rom2, stronger effect = lower value 1.01 | locus YLR384C, strain iki3, stronger effect = lower value 1.03 | locus YLR418C, strain cdc73, stronger effect = lower value 1.03 | locus YML016C, strain PPZ1, stronger effect = lower value 1 | locus YML032C, strain rad52, stronger effect = lower value 0.996 | locus YML120C, strain ndi1, stronger effect = lower value 1.04 | locus YML124C, strain tub3, stronger effect = lower value 1.03 | locus YMR058W, strain fet3, stronger effect = lower value 1.01 | locus YMR078C, strain ctf18, stronger effect = lower value 1.01 | locus YMR125W, strain sto1, stronger effect = lower value 1.03 | locus YMR129W, stronger effect = lower value 1.02 | locus YMR205C, strain PFK2, stronger effect = lower value 1.05 | locus YMR223W, strain ubp8, stronger effect = lower value 1.05 | locus YMR231W, strain pep5, stronger effect = lower value 1.02 | locus YMR307W, strain GAS1, stronger effect = lower value 1.04 | locus YNL067W, strain RPL9B, stronger effect = lower value 0.995 | locus YNL071W, strain lat1, stronger effect = lower value 1.03 | locus YNL153C, strain GIM3, stronger effect = lower value 1.01 | locus YNL183C, strain NPR1, stronger effect = lower value 0.945 | locus YNL209W, strain ssb2, stronger effect = lower value 1.03 | locus YNL233W, strain BNI4, stronger effect = lower value 1.01 | locus YNL248C, strain rpa49, stronger effect = lower value 1.02 | locus YNL250W, strain rad50, stronger effect = lower value 1.03 | locus YNL271C, strain bni1, stronger effect = lower value 1.04 | locus YNL298W, strain CLA4, stronger effect = lower value 1.04 | locus YNL307C, strain MCK1, stronger effect = lower value 1.02 | locus YNL322C, strain KRE1 (second series), stronger effect = lower value 1.04 | locus YNR049C, strain mso1, stronger effect = lower value 1.02 | locus YNR052C, strain pop2, stronger effect = lower value 1.01 | locus YOL006C, strain TOP1, stronger effect = lower value 1.03 | locus YOL012C, strain htz1 2.14 | locus YOL147C, strain pex11, stronger effect = lower value 1.02 | locus YOR001W, strain rrp6, stronger effect = lower value 1 | locus YOR061W, strain CKA2, stronger effect = lower value 1.01 | locus YOR069W, strain VPS5, stronger effect = lower value 1.01 | locus YOR070C, strain gyp1, stronger effect = lower value 1.03 | locus YOR080W, strain dia2, stronger effect = lower value 1.02 | locus YOR083W, strain WHI5, stronger effect = lower value 1.04 | locus YOR106W, strain vam3, stronger effect = lower value 1.05 | locus YOR136W, strain idh2, stronger effect = lower value 1.01 | locus YOR144C, strain elg1, stronger effect = lower value 1 | locus YOR184W, strain ser1, stronger effect = lower value 1.01 | locus YOR231W, strain MKK1, stronger effect = lower value 0.999 | locus YOR265W, strain rbl2, stronger effect = lower value 1.02 | locus YOR270C, strain vph1, stronger effect = lower value 1.03 | locus YOR290C, strain snf2, stronger effect = lower value 0.982 | locus YOR316C, strain cot1, stronger effect = lower value 1.01 | locus YPL051W, strain arl3, stronger effect = lower value 1.02 | locus YPL055C, strain LGE1, stronger effect = lower value 1.01 | locus YPL078C, strain atp4, stronger effect = lower value 1.04 | locus YPL106C, strain sse1, stronger effect = lower value 1 | locus YPL240C, strain hsp82, stronger effect = lower value 1.01 | locus YPL241C, strain CIN2, stronger effect = lower value 0.999 | locus YPL256C, strain CLN2, stronger effect = lower value 0.974 | locus YPR119W, strain clb2, stronger effect = lower value 1.01 | locus YPR141C, strain kar3, stronger effect = lower value 1.02 | locus YPR163C, strain tif3, stronger effect = lower value 1.02 | locus YPR167C, strain met16, stronger effect = lower value 1.02 | strain wtn01, stronger effect = lower value 1.02
